In publication PMC11062922 (Nature Chemical Biology, 2023):
Read-outs that look alike come from different tables or passages of the source.

Experiments:
Design in all cases: species or system human, MV4-11 + K-562 + COLO205 + SK-N-BE2 + OVCAR-8
[1] = test system: NCL; details: read-out: apparent Kd; compound concentrations: 100 nM and 1000 nM (sheet 'Samples'), CATDS: 1.71627638164802E-2; n = 1
[2] = test system: PRKCZ; details: read-out: apparent Kd; compound concentrations: 100 nM and 1000 nM (sheet 'Samples'), CATDS: 1.7514325716089001E-2; n = 1
[3] = test system: NEK2; details: read-out: apparent Kd; compound concentrations:100 nM and 1000 nM (sheet 'Samples'); n = 1
[4] = test system: PKMYT1; details: read-out: apparent Kd; compound concentrations:100 nM and 1000 nM (sheet 'Samples'); n = 1
[5] = test system: CAMK4; details: read-out: apparent Kd, n = 1
[6] = test system: PKM; details: read-out: apparent Kd, compound concentrations: 100 nM and 1000 nM (sheet 'Samples'), n = 1
[7] = test system: CIT; details: read-out: apparent Kd; compound concentrations:100 nM and 1000 nM (sheet 'Samples'); n = 1
[8] = test system: CSNK1G3; details: read-out: apparent Kd; compound concentrations:100 nM and 1000 nM (sheet 'Samples'); n = 1
[9] = test system: DHCR24; details: read-out: apparent Kd, n = 1
[10] = test system: ARAF; details: read-out: apparent Kd, compound concentrations: 100 nM and 1000 nM (sheet 'Samples'), n = 1
[11] = test system: DCK; details: read-out: apparent Kd, n = 1
[12] = test system: PI4KA; details: read-out: apparent Kd; compound concentrations:100 nM and 1000 nM (sheet 'Samples'); n = 1
[13] = test system: TUBB6; details: read-out: apparent Kd, n = 1
[14] = test system: CDK12; details: read-out: apparent Kd; compound concentrations:100 nM and 1000 nM (sheet 'Samples'); n = 1
[15] = test system: CDK13; details: read-out: apparent Kd, n = 1
[16] = test system: PRKCI; details: read-out: apparent Kd, n = 1
[17] = test system: EPHA7; details: read-out: apparent Kd; compound concentrations:100 nM and 1000 nM (sheet 'Samples'); n = 1
[18] = test system: CAMK2D; details: read-out: apparent Kd, n = 1
[19] = test system: PSMC3; details: read-out: apparent Kd, n = 1
[20] = test system: CDC42BPG; details: read-out: apparent Kd, n = 1
[21] = compound concentrations:100 nM and 1000 nM (sheet 'Samples')

**Q.** Which potency estimated from few doses [1] does the source give for `Cl.Cl.Cl.c1ccc(Oc2ccc(Nc3ccnc4cc(-c5ccc(CN6CCNCC6)o5)ccc34)cc2)nc1.c1ccc(Oc2ccc(Nc3ccnc4cc(-c5ccc(CN6CCNCC6)o5)ccc34)cc2)nc1` [GW567142A] here?
**A.** Its potency estimated from few doses is 1.97 µM.

**Q.** What about the potency estimated from few doses [2] of the same compound?
**A.** Its potency estimated from few doses is 1.82 µM.

**Q.** For `CCN(CC)CCOc1ccc(Nc2ncc3cc(-c4c(Cl)cccc4Cl)c(=O)n(C)c3n2)cc1` [SB-601273], which potency estimated from few doses [3] is on record?
**A.** Its potency estimated from few doses is 1.78 µM.

**Q.** And the potency estimated from few doses [4]?
**A.** Its potency estimated from few doses is 1.03 µM.

**Q.** `CN1CCN(Cc2ccc(-c3ccc4c(Nc5ccc(Oc6ccccn6)cc5)ccnc4c3)o2)CC1` [GW567140X] was tested. Which potency estimated from few doses ([5]; compound concentrations: 100 nM and 1000 nM (sheet 'Samples'), CATDS: 3.2094924147275203E-2) did it give?
**A.** Its potency estimated from few doses is 2 µM.

**Q.** What about the potency estimated from few doses ([6]; CATDS: 3.4326075880393901E-2) of the same compound?
**A.** Its potency estimated from few doses is 1.52 µM.

**Q.** Which results are given for `CC(=O)c1c(-c2ccncc2)[nH]c(-c2ccncc2)c1C` [GW493036X]?
**A.** potency estimated from few doses [7]: 0.173 µM; potency estimated from few doses [8]: 0.842 µM; potency estimated from few doses [9, 21]: 1.24 µM

**Q.** For `CC(=O)N1CCN(c2ccc(Nc3nccc(-c4sc(C(C)C)nc4-c4cccc(NS(=O)(=O)c5ccccc5)c4)n3)cn2)CC1` [GSK1645872A], which potency estimated from few doses ([10]; CATDS: 2.3399978491415799E-2) is on record?
**A.** The potency estimated from few doses was 1.56 µM.

**Q.** With `CNc1nccc(-c2c(-c3ccc(F)cc3)ncn2C2CCN(C)CC2)n1` [SB-222903] as the compound, how does the potency estimated from few doses [7] read?
**A.** The potency estimated from few doses was 0.67 µM.

**Q.** With `Fc1ccc(-c2c(-c3ccncc3)[nH]c3nccnc23)cc1` [RO1155697-000] as the compound, how does the potency estimated from few doses [5, 21] read?
**A.** The potency estimated from few doses was 1.55 µM.

**Q.** With `Nc1nc(N)c2nc(-c3ccccc3)[nH]c2n1` [SKF-12778] as the compound, how does the potency estimated from few doses [8] read?
**A.** Its potency estimated from few doses is 1.18 µM.

**Q.** And the potency estimated from few doses [11, 21]?
**A.** The potency estimated from few doses was 1.72 µM.

**Q.** And the potency estimated from few doses [12]?
**A.** The potency estimated from few doses was 1.4 µM.

**Q.** What about the potency estimated from few doses [13, 21] of the same compound?
**A.** The potency estimated from few doses was 1.77 µM.

**Q.** For `CC(C)c1nc(-c2cccc(NS(=O)(=O)c3c(F)cccc3F)c2F)c(-c2ccnc(Nc3ccc(N4CCOCC4)nc3)n2)s1` [GSK2008607A], which potency estimated from few doses ([10]; CATDS: 1.81049419419274E-2) is on record?
**A.** Its potency estimated from few doses is 2.03 µM.

**Q.** `N#Cc1cccc(Nc2nccc(-c3cnn4ncccc34)n2)c1` [GW778894X] was tested. Which potency estimated from few doses [14] did it give?
**A.** The potency estimated from few doses was 0.541 µM.

**Q.** What about the potency estimated from few doses [15, 21] of the same compound?
**A.** Its potency estimated from few doses is 1.16 µM.

**Q.** Which results are given for `O=S(=O)(CCOCc1ccc(-c2ccc3ncnc(Nc4ccc(OCc5cccc(F)c5)c(Cl)c4)c3c2)o1)c1ccccc1` [GW615311X]?
**A.** potency estimated from few doses ([11]; compound concentrations: 100 nM and 1000 nM (sheet 'Samples'), CATDS: 2.31641141582303E-2): 2.11 µM; potency estimated from few doses ([16]; compound concentrations: 100 nM and 1000 nM (sheet 'Samples'), CATDS: 2.29472037028754E-2): 2.16 µM; potency estimated from few doses ([13]; compound concentrations: 100 nM and 1000 nM (sheet 'Samples'), CATDS: 2.6696132806602001E-2): 1.5 µM

**Q.** Which potency estimated from few doses [16, 21] does the source give for `Nc1c(C(=O)c2ccccc2)cnn1-c1ccc(F)cc1` [RO1151246-000] here?
**A.** Its potency estimated from few doses is 2.03 µM.

**Q.** Which potency estimated from few doses [17] does the source give for `Cc1ccc(-n2nc(C(C)(C)C)cc2NC(=O)Nc2ccc(OCCN3CCOCC3)cc2)cc1` [BIRB0876BS] here?
**A.** Its potency estimated from few doses is 1.83 µM.

**Q.** With `Cn1cc(C2=C(c3ccccc3[N+](=O)[O-])C(=O)NC2=O)c2ccccc21` [RO0317753-000] as the compound, how does the potency estimated from few doses ([18]; compound concentrations: 100 nM and 1000 nM (sheet 'Samples'), CATDS: 9.7402766920506798E-2) read?
**A.** Its potency estimated from few doses is 0.597 µM.

**Q.** For `COc1ccc(Nc2nccc(N3CCC(NC(=O)Nc4cccc(OC)c4)C3)n2)cc1` (stereo not drawn) [GSK1379742A], which potency estimated from few doses ([9]; compound concentrations: 100 nM and 1000 nM (sheet 'Samples'), CATDS: 0.157459675408709) is on record?
**A.** Its potency estimated from few doses is 1.06 µM.

**Q.** Which potency estimated from few doses [12] does the source give for `COc1ccc(C2=C(Nc3cccc(O)c3)C(=O)NC2=O)cc1` [SB-390766] here?
**A.** The potency estimated from few doses was 1.33 µM.

**Q.** Which potency estimated from few doses [14] does the source give for `COc1cc(F)c(F)c(F)c1C(=O)c1cnc(NC2CCN(S(C)(=O)=O)CC2)nc1N` [RO4600703-000] here?
**A.** Its potency estimated from few doses is 2.3 µM.

**Q.** How did the potency estimated from few doses [17] turn out when `NC(=O)c1cccnc1COc1cc(-c2ccc(N3CCOCC3)nc2)cc2ncccc12` [BI01125081] was run?
**A.** Its potency estimated from few doses is 1.5 µM.

**Q.** `CCCCCNC(=O)[C@@H]1CCCN2C(=O)CC[C@H](NC(=O)[C@H](Cc3ccc(OP(=O)(O)O)cc3)NC(C)=O)C(=O)N12` [RO0324694-000] was tested. Which potency estimated from few doses [19, 21] did it give?
**A.** Its potency estimated from few doses is 1.91 µM.

**Q.** For `COc1ccc(-c2nn3ncccc3c2-c2ccnc(Nc3ccc4c(c3)OCCO4)n2)cc1` [GW827106X], which potency estimated from few doses ([20]; compound concentrations: 100 nM and 1000 nM (sheet 'Samples'), CATDS: 6.5617212110221396E-2) is on record?
**A.** Its potency estimated from few doses is 0.834 µM.

**Q.** What about the potency estimated from few doses ([15]; compound concentrations: 100 nM and 1000 nM (sheet 'Samples'), CATDS: 4.6663696277222499E-2) of the same compound?
**A.** Its potency estimated from few doses is 1.77 µM.

**Q.** For `Cc1[nH]nc2c1N=C(c1ccccc1Cl)c1cc([N+](=O)[O-])ccc1N2` [RO0274406-000], which potency estimated from few doses ([6]; CATDS: 7.8896221929170104E-2) is on record?
**A.** The potency estimated from few doses was 0.922 µM.

**Q.** For `Fc1cccc(COc2ccc(Nc3ncncc3C#Cc3ccccc3)cc2Cl)c1` [GW651576X], which potency estimated from few doses ([19]; compound concentrations: 100 nM and 1000 nM (sheet 'Samples'), CATDS: 4.80880541633023E-2) is on record?
**A.** Its potency estimated from few doses is 1.95 µM.

**Q.** For `Cl.Oc1ccc2ncnc(Nc3ccc(OCc4ccccc4)cc3)c2c1` [GI262866A], which potency estimated from few doses [18, 21] is on record?
**A.** Its potency estimated from few doses is 0.388 µM.

**Q.** With `COc1ccccc1-c1cc(/C=C2\C(=O)Nc3ncc(Br)cc32)cc(Br)c1O` [GW442130X] as the compound, how does the potency estimated from few doses [20, 21] read?
**A.** Its potency estimated from few doses is 0.453 µM.
